# RORgamma inh: inhibitors of mouse ROR gamma transcriptional activity | 310,000 tested, 5.4% active | P51450 | Potency, µM (doses to about 53.6 µM), for inactives: top-dose activity change, negative = inhibition, most hits filed as inhibitors | AID 2551 | Drosophila S2 Gal4-RORgamma UAS-luciferase reporter, 20 h; further: potency means the concentration at half of the fitted maximal effect; nearly all actives have a fitted effect of over 60% in size
#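 A Gal4/UAS one-hybrid system in insect cells: metallothionein-promoter Gal4–ROR gamma fusion plus Photinus luciferase reporter. Copper sulfate 700 uM final, 20 hr ambient incubation, luminescent detection after 10 min with reagent.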
# ALDH1A1 block: blocks purified human ALDH1A1 activity. Purified ALDH1A1, NADH fluorescence, propionaldehyde substrate. Potency, µM (doses to about 75.3 µM), for the others: at the top dose activity, negative = inhibition, usual class: inhibitors. 220,000 tested, 7.3% active; active means well fitted inhibition curve with a large enough effect, not every such curve was filed as active; inconclusive means small, poorly fitted or top-dose-only effect, or another doubt; inactive means no such curve, though single readings can be large or run the other way;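 further: potency means the concentration at half of the fitted maximal effect; plate controls were no enzyme wells and a reference inhibitor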
# Sfp PPTase inh: blocks B. subtilis Sfp PPTase activity; 310,000 tested, 3.5% active; Biochemical Sfp PPTase activity, qHTS; Potency, µM, inactives show largest response in the series, negative = inhibition, most hits filed as inhibitors;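 further: the enzyme is Sfp with the accession as filed and its product quenches rhodamine fluorescence; potency means the concentration at half of the fitted maximal effect; 0% = enzyme reaction without inhibitor and -100% = no enzyme wells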
#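 Compounds were incubated with enzyme (final 15 nM) for 15 min at room temperature before substrate addition started the reaction. Fluorescence at 525 nm excitation, 598 nm emission was recorded immediately and after 30 minutes.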
# PLK1 PBD inh: inhibitors of human PLK1 polo-box domain binding; Plk1 PBD binding of FITC phosphopeptide, fluorescence polarization; Potency, µM, for inactives: max response, negative = inhibition, most hits filed as inhibitors; 360,000 tested, 2.8% active; AID 720504; further: potency means the concentration at half of the fitted maximal effect; series mostly up to about 57 µM; nearly all actives have a fitted effect of over 65% in size
# Target sequence (P53350 whole entry, looked up, the tested form may be a part): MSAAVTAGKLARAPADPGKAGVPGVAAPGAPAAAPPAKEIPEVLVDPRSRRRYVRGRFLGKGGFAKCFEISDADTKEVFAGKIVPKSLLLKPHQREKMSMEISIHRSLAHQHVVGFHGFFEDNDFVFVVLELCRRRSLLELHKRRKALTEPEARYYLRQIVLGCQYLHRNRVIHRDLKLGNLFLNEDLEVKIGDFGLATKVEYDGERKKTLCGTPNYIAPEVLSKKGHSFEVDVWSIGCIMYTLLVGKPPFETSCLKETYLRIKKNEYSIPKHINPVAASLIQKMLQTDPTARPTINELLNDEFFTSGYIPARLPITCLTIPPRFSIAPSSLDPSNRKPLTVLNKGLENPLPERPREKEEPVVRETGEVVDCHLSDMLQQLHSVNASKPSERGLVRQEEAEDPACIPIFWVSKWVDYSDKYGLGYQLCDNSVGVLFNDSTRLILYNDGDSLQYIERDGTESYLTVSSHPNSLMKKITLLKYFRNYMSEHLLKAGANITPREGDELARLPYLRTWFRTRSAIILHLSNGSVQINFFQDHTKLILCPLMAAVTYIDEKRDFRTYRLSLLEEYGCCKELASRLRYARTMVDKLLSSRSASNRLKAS
# Gal4-VP16 FLuc: inhibits Gal4-VP16 luciferase reporter, ROR gamma counter-screen. 310,000 tested, 3.5% active. Drosophila S2 Gal4-VP16 UAS-luciferase, luminescence, 20 h. Potency, µM (doses to about 53.6 µM), inactives show at the highest dose activity, negative = inhibition, most hits filed as inhibitors;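 further: Gal4-VP16 expression switched on by copper sulfate through the metallothionein promoter; potency means the concentration at half of the fitted maximal effect; nearly all actives have a fitted effect of over 50% in size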
# Sfp PPTase conf: Sfp phosphopantetheinyl transferase inhibition, confirmation | shares compounds with Sfp PPTase inh | Sfp PPTase enzymatic assay, qHTS titration | Potency, µM (titrated, usually from 114 µM), for the others: at the top dose activity change, negative = inhibition, most hits filed as inhibitors | 380 tested, 79% active;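 further: potency means the concentration at half of the fitted maximal effect; plate controls were uninhibited Sfp reaction for no effect and no enzyme control for full effect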
# Target sequence (Q9F4F7 whole entry, looked up): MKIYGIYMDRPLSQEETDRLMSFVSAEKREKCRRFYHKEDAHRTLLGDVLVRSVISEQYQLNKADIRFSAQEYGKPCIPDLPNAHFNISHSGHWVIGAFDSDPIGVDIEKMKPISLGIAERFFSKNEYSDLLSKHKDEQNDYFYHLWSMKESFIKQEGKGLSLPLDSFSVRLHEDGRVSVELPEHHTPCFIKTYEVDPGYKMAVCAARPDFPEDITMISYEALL
# Sfp gel assay: Blocks Sfp PPTase activity, gel read-out; purified Sfp, gel-based phosphopantetheinylation read-out; shares compounds with Sfp PPTase inh; AID 2707; 210 tested, 20% active; Potency, µM, hits mostly inhibitors;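 active means potency below 100 µM; inconclusive means dose-dependent response but potency above 100 µM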;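 further: band intensities scaled against SCH202676 control wells before curve fitting; potency is an IC50 for inhibitors of Sfp transfer activity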
# TbPYK inh: confirmation of Trypanosoma brucei pyruvate kinase inhibitors; AID 720569; recombinant TbPYK, Kinase-Glo ATP luminescence; Potency, µM (top dose mostly 76.9 µM), inactives show top-dose activity change, negative = inhibition, usual class: inhibitors; shares compounds with PLK1 PBD inh; 890 tested, 67% active; further: potency means the concentration at half of the fitted maximal effect; nearly all actives have a fitted effect of over 70% in size
# TbPYK orthogonal: TbPYK inhibition, orthogonal confirmation | Potency, µM (top dose mostly 76.9 µM), without a hit: at the highest dose activity change, negative = inhibition, actives largely listed as inhibitors | recombinant TbPYK, ADP-Glo luminescence, 60 min | shares compounds with PLK1 PBD inh | 890 tested, 62% active | AID 720584; further: potency means the concentration at half of the fitted maximal effect; nearly all actives have a fitted effect of over 75% in size
# Numbers without * were called inactive; i = inactive; ? = inconclusive; · = not tested or not shown; [ ] = remark or other dose. A selection: hits, their analogues and other compounds. The true share with any hit is near 12%. Unless noted, the call rests on the fitted dose curve; in most records, active means well fitted curve in the direction sought with a large enough effect; inconclusive means small, poorly fitted or top-dose-only effect, or another doubt; inactive means no such curve, though single readings can be large; an effect the other way counts as inactive or inconclusive. Unless noted, on the % scale 0 is the no-effect control and ±100 the full control effect.
SMILES,RORgamma inh,ALDH1A1 block,Sfp PPTase inh,PLK1 PBD inh,Gal4-VP16 FLuc,TbPYK inh,TbPYK orthogonal,others
Cc1cccc(NC(=O)c2ncn3c2C(=O)N[C@@H](C)C3)c1,·,·,·,0.2%,·,·,·,
O=C(Nc1ccncc1)c1ccc2ncsc2c1,·,·,·,-21.1%,·,·,·,
O=C1C=CC2=C3c4cc(O)c(O)cc4CC3(O)COC2=C1O (stereo not given),2.7%,?,14.1µM*,26.7µM*,-13.4%,7.08µM*,3.98µM*,
O=C(NCc1cccnc1)c1cc(C2CCCCN2C(=O)c2ccc(Cl)cc2)on1 (stereo not given),·,·,·,1.8%,·,·,·,
CC(=O)/C(=N\Nc1ccc(C)cc1)Sc1nncn1C,-29.8%,?,?,-4.0%,-7.3%,4.47µM*,12.6µM*,
CC1(C)Cc2c(C#N)c(NCCc3ccccc3)nc(-c3ccco3)c2CO1,1.4%,?,50.1µM*,?,1.0%,?,12.6µM*,
c1cc2c(cc1CN1CCOCC1)OCO2,3.9%,3.5%,8.5%,-6.6%,-0.4%,12.2%,-3.4%,
CCCCC[C@]12Cc3ccccc3C(O1)C1=C(CC(C)(C)CC1=O)O2,-16.3%[10 µM],·,8.2%,·,-4.4%[10 µM],·,·,
c1ccc2c[n+](Cc3ccnc4ccccc34)ccc2c1,·,-0.8%[13.5 µM],·,·,·,·,·,
Cc1ccc2cc(CN(CC(C)C)C(=O)C3CCCO3)c(=O)[nH]c2c1 (stereo not given),26.5%,?,-2.3%,-8.1%,-10.7%,-19.9%,-28.4%,
Cc1ccc2nc(-c3cccc(NC(=O)c4ccco4)c3)[nH]c2c1,13.6%,-89.3%,3.9%,2.0%,?,·,·,
S=C1SCN(Cc2ccccc2)CN1Cc1ccco1,·,·,·,11.9µM*,·,?,?,
N#C/C(=C/c1ccc(N2CCOCC2)o1)c1ccc(Cl)cc1,?,12.6µM*,0.708µM*,6.2%,10µM*,?,35.5µM*,Sfp PPTase conf=13.2µM*
COc1ccc(N=C2C(=Nc3ccc(OC)cc3)N(c3ccc(OC)cc3)C(=S)N2C(=O)c2ccc(OC)cc2)cc1,?,?,-24.6%,-9.2%,-3.4%,·,·,
O=C1CCCCC1(O)Cc1ccc2c(c1)OCO2 (stereo not given),·,·,·,1.1%,·,·,·,
c1ccc(-c2cnc(CSc3nnc4ccccn34)o2)cc1,-27.5%,?,-5.0%,-15.6%,-29.3%,·,·,
CC(C)(C)c1cc(C(=S)N2CCN(CCO)CC2)cc(C(C)(C)C)c1O,-6.1%,17.8µM*,3.16µM*,9.47µM*,-2.9%,3.55µM*,7.94µM*,
COc1ccc(C(=O)/C=C/C(=O)N(CC(=O)NC2CCCCC2)Cc2cccs2)c(O)c1,7.94µM*,?,3.16µM*,6.7µM*,5.01µM*,4.47µM*,14.1µM*,Sfp PPTase conf=3.32µM*;Sfp gel assay=2.06µM*
CCN1CCN(c2nc(C)nc3c2sc(=S)n3C)CC1,-16.5%,?,2.82µM*,2.99µM*,1.4%,5.62µM*,15.8µM*,
CCc1ccc(NC(=O)NCC2CCN(c3ccc(OC)cc3)C2)cc1 (stereo not given),1.9%,·,10.4%,-9.7%,-1.7%,?,-29.0%,
COC(=O)C[C@@H]1CC[C@H](NC(=O)c2cnccn2)[C@@H](CO)O1,·,·,·,6.3%,·,·,·,
Cc1cccc2cc3c(nc12)SC(=NCC1CCCO1)N(Cc1ccco1)C3 (stereo not given),2.82µM*,4.47µM*,3.55µM*,23.8µM*,3.16µM*,?,31.6µM*,Sfp PPTase conf=6.63µM*;Sfp gel assay=6.17µM*
CCCCC/C=C\C/C=C\C/C=C\C=C\C(O)CCCC(=O)O (stereo not given),11.4%,3.2%,2.5%,·,-1.2%,·,·,
O=C(CCN1C(=O)c2ccccc2S1(=O)=O)N1CCN(c2cccc(Cl)c2)CC1,·,·,·,-10.8%,·,·,·,
O=C1NC2(CCCC2)N=C1c1ccc(Cl)cc1,31.4%,4.0%,10.2%,-2.6%,3.4%,·,·,
SMILES,RORgamma inh,ALDH1A1 block,Sfp PPTase inh,PLK1 PBD inh,Gal4-VP16 FLuc,TbPYK inh,TbPYK orthogonal,others
COc1ccc(OC)c(C2C(C#N)=C(N)N(N(C)C)C3=C2C(=O)CCC3)c1 (stereo not given),-1.1%,·,11.6%,-4.5%,12.7%,·,·,
Cc1ccc(-c2cc(C(=O)O)c3cc(Br)ccc3n2)o1,-2.9%,?,3.16µM*,11.9µM*,2.8%,11.2µM*,14.1µM*,Sfp PPTase conf=3.73µM*;Sfp gel assay=i
CC(=O)C(Sc1nn(C)c(=S)s1)C(=O)Nc1ccccc1 (stereo not given),-15.0%,4.47µM*,39.8µM*,26.7µM*,-15.2%,20µM*,28.2µM*,
COc1ccc(C=CC(C)=NNC(=O)c2ccncc2)cc1,·,·,·,3.6%,·,·,·,
C=CCOc1ccc(/C=C2/C(=O)ON=C2C)cc1OC,?,·,44.7µM*,2.38µM*,?,12.6µM*,?,
CCNC(=O)C1(C)CCCN(Cc2noc(-c3c(C)noc3C)n2)C1 (stereo not given),·,·,·,-5.0%,·,·,·,
CC[C@H]1OC(=O)[C@H](C)[C@@H](O[C@H]2C[C@@](C)(OC)[C@@H](O)[C@H](C)O2)C(C)[C@@H](O[C@@H]2O[C@H](C)C[C@H](N(C)C)[C@@H]2O)[C@](C)(OC)C[C@@H](C)C(=O)[C@H](C)[C@@H](O)[C@]1(C)O (stereo not given in full),0.0%,11.5%,-9.6%,·,1.1%,·,·,
Cc1cc(C)c(S(=O)(=O)/N=C2/C=C(Sc3ncn[nH]3)C(=O)c3ccccc32)cc1C,3.98µM*,1.78µM*,1µM*,0.844µM*,3.16µM*,1.41µM*,2.51µM*,
CCN1CCN(C(=S)c2ccc(Cl)cc2)CC1,-27.6%,?,2.24µM*,2.12µM*,1.6%,0.251µM*,1.58µM*,Sfp PPTase conf=13.2µM*;Sfp gel assay=i
Oc1cc2c(cc1O)[C@H]1c3ccc(O)c(O)c3OC[C@@]1(O)C2,?,-12.2%,3.98µM*,7.52µM*,-3.2%,1.26µM*,?,Sfp PPTase conf=8.35µM*;Sfp gel assay=2.06µM*
CCCCOc1ccc(/C=C/C(=O)OCC(=O)NC(=O)NCC(C)C)cc1OCC,5.6%,?,-7.0%,-10.6%,-10.4%,3.6%,-1.8%,
CS(=O)(=O)N1CCC2(CCCN(c3ncccn3)C2)CC1,-25.3%,-0.4%,8.1%,·,-10.4%,·,·,
CC(=O)NCCNc1ncnc2ccc(-c3ccccc3C#N)cc12,23.3%,?,8.8%,·,-14.0%,·,·,
COc1cc(N2C(=O)C=CC2=O)c(OC)cc1Cl,5.62µM*,8.91µM*,3.55µM*,2.99µM*,4.47µM*,4.47µM*,7.08µM*,

# Bioassay records: PubChem, National Center for Advancing Translational Sciences (NCATS)
